Assay results taken from PubChem BioAssay (NCI).
Compounds without any hit were thinned out: in the full panel of roughly 79,000, 15% have a hit. Unmarked numbers belong to inactive results. The source made the active and inactive calls. Rule as the data show it: active = growth inhibition above about 70%; inactive = the rest.

Assays:
[1] = NCI Yeast Anticancer Drug Screen. Data for the rad52 strain (AID 147);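 also: 0% = growth of vehicle-treated control cultures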; settings: S. cerevisiae rad52 mutant growth inhibition, stronger effect = higher value
How it was run: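 DNA repair-defective yeast; compound exposure; growth scored against vehicle controls.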

[2] = NCI Yeast Anticancer Drug Screen. Data for the wt1 strain (AID 149);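 also: 0% = growth of vehicle-treated wt1 cultures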; settings: S. cerevisiae wt1 strain (SPY 50644) growth inhibition, stronger effect = higher value
How it was run: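 Each compound is tested on wt1 yeast and the loss of growth versus vehicle gives the inhibition value.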

[3] = NCI Yeast Anticancer Drug Screen. Data for the rad50EPP+ strain (AID 151);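 also: 0% = growth of vehicle-treated control cultures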; settings: S. cerevisiae rad50 mutant strain, stronger effect = higher value
How it was run: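 rad50EPP+ yeast treated with test compounds. Readout: growth vs vehicle control.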

[4] = NCI Yeast Anticancer Drug Screen. Data for the mgt1 strain (AID 153); settings: S. cerevisiae mgt1 mutant growth inhibition, stronger effect = higher value
How it was run: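 Growth inhibition relative to vehicle controls was scored for the mgt1 yeast strain after compound exposure.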

[5] = NCI Yeast Anticancer Drug Screen. Data for the rad50 strain (AID 155);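 also: 0% = growth of vehicle-only cultures of the same strain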; settings: S. cerevisiae rad50 strain growth inhibition, stronger effect = higher value
How it was run: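 Vehicle-treated cultures provide the reference for the growth inhibition reported for compound-exposed, repair-deficient yeast.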

[6] = NCI Yeast Anticancer Drug Screen. Data for the mec2-1 strain (AID 157); settings: S. cerevisiae mec2-1 strain, stronger effect = higher value
How it was run: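 Growth inhibition is read against vehicle-treated controls after compound exposure of the mec2-1 yeast strain, which is defective in DNA damage repair or cell cycle control.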

[7] = NCI Yeast Anticancer Drug Screen. Data for the rad14 strain (AID 159);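 also: 0% = growth of vehicle-treated control cultures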; settings: S. cerevisiae rad14 strain growth inhibition, stronger effect = higher value
How it was run: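 Inhibition of growth is reported for a repair-deficient yeast mutant following compound treatment, calculated relative to cultures that received vehicle.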

[8] = NCI Yeast Anticancer Drug Screen. Data for the sgs1 mgt1 strain (AID 161);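 also: 0% = growth of cultures given vehicle only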; settings: S. cerevisiae sgs1 mgt1 strain, stronger effect = higher value
How it was run: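 Yeast cells carrying a defined DNA-repair defect were exposed to test compounds. Growth inhibition was measured relative to vehicle-treated controls.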

[9] = NCI Yeast Anticancer Drug Screen. Data for the CLN2oe strain (AID 163);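 also: 0% = growth of vehicle-only control cultures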; settings: S. cerevisiae CLN2oe strain, stronger effect = higher value
How it was run: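 Compound-treated yeast; growth vs vehicle ctrl = % inhibition. Genetically altered strain (cell-cycle control).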

[10] = NCI Yeast Anticancer Drug Screen. Data for the cln2 rad14 strain (AID 165);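 also: 0% = growth equal to vehicle treated cultures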; settings: S. cerevisiae cln2 rad14 strain, stronger effect = higher value
How it was run: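 Growth inhibition, relative to vehicle-treated controls, is the read-out. The test organism is a yeast strain with defined genetic alterations, cln2 rad14.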

[11] = NCI Yeast Anticancer Drug Screen. Data for the bub3 strain (AID 167); settings: S. cerevisiae bub3 mutant strain, stronger effect = higher value
How it was run: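 Mutant yeast screening strain plus compound; vehicle-treated cultures serve as the 0% inhibition reference.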

[12] = NCI Yeast Anticancer Drug Screen. Data for the wt2 strain (AID 169); settings: S. cerevisiae wt2 strain growth inhibition, stronger effect = higher value
How it was run: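 Compound exposure of yeast; growth compared with vehicle controls; inhibition reported.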

[13] = NCI Yeast Anticancer Drug Screen. Data for the mlh1 strain (AID 171);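 also: 0% = growth of vehicle-treated control cultures of the same strain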; settings: S. cerevisiae mlh1 strain growth inhibition, stronger effect = higher value
How it was run: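 Compounds are applied to a genetically altered yeast strain, and its growth is compared with that of vehicle-treated cultures to give percent inhibition.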

[14] = NCI Yeast Anticancer Drug Screen. Data for the sgs1 strain (AID 173);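 also: 0% = growth of vehicle-only control cultures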; settings: S. cerevisiae sgs1 mutant, stronger effect = higher value
How it was run: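 Compounds applied to genetically altered yeast; growth compared with vehicle-treated cultures to give % inhibition.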

[15] = NCI Yeast Anticancer Drug Screen. Data for the mlh1 rad18 strain (AID 175); settings: S. cerevisiae mlh1 rad18 strain growth inhibition, stronger effect = higher value
How it was run: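 Cells of a genetically altered yeast strain, deficient in DNA damage repair, were treated with compound. Their growth was then compared with that of vehicle-treated cultures to give inhibition.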

[16] = NCI Yeast Anticancer Drug Screen. Data for the rad18 strain (AID 177); settings: S. cerevisiae rad18 mutant growth inhibition, stronger effect = higher value
How it was run: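 Compounds are applied to a repair-deficient yeast strain, and growth is compared with that of vehicle-treated cultures to give percent inhibition.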

[17] = at 5.0 µM (retest, dose inferred, filed as 0.5)
[18] = at 50.0 µM (retest, dose inferred, filed as 5.0)

Q: Which results are given for `COC1CCC(O)C(/C=C/[N+](=O)[O-])C1` (stereo unspecified)?
A: growth inhibition ([1]; at 1.2 µM): 27%; growth inhibition ([1]; at 3.7 µM): 81% (active); growth inhibition ([1]; at 11.0 µM): 99% (active); growth inhibition ([1]; at 33.0 µM): 99% (active); growth inhibition ([1]; at 100.0 µM): 99% (active); growth inhibition ([2]; at 1.2 µM): 3%; growth inhibition ([2]; at 3.7 µM): 18%; growth inhibition ([2]; at 11.0 µM): 99% (active); growth inhibition ([2]; at 33.0 µM): 99% (active); growth inhibition ([2]; at 100.0 µM): 99% (active); growth inhibition ([3]; at 1.2 µM): 6%; growth inhibition ([3]; at 3.7 µM): 19%; growth inhibition ([3]; at 11.0 µM): 56%; growth inhibition ([3]; at 33.0 µM): 94% (active); growth inhibition ([3]; at 100.0 µM): 99% (active); growth inhibition ([4]; at 1.2 µM): 8%; growth inhibition ([4]; at 3.7 µM): 63%; growth inhibition ([4]; at 11.0 µM): 99% (active); growth inhibition ([4]; at 33.0 µM): 100% (active); growth inhibition ([4]; at 100.0 µM): 99% (active); growth inhibition ([5]; at 1.2 µM): 29%; growth inhibition ([5]; at 3.7 µM): 83% (active); growth inhibition [5, 17]: 50%; growth inhibition ([5]; at 11.0 µM): 99% (active); growth inhibition ([5]; at 33.0 µM): 99% (active); growth inhibition [5, 18]: 99% (active); growth inhibition ([5]; at 50.0 µM): 98.7% (active); growth inhibition ([5]; at 100.0 µM): 99% (active); growth inhibition ([6]; at 1.2 µM): 5%; growth inhibition ([6]; at 3.7 µM): 42%; growth inhibition [6, 17]: 21%; growth inhibition ([6]; at 11.0 µM): 100% (active); growth inhibition ([6]; at 33.0 µM): 99% (active); growth inhibition [6, 18]: 100% (active); growth inhibition ([6]; at 50.0 µM): 99.6% (active); growth inhibition ([6]; at 100.0 µM): 99% (active); growth inhibition ([7]; at 1.2 µM): 7%; growth inhibition ([7]; at 3.7 µM): 42%; growth inhibition ([7]; at 11.0 µM): 99% (active); growth inhibition ([7]; at 33.0 µM): 99% (active); growth inhibition ([7]; at 100.0 µM): 99% (active); growth inhibition [8, 17]: 67%; growth inhibition [8, 18]: 100% (active); growth inhibition ([8]; at 50.0 µM): 98.2% (active); growth inhibition ([9]; at 1.2 µM): 0%; growth inhibition ([9]; at 3.7 µM): 15%; growth inhibition ([9]; at 11.0 µM): 99% (active); growth inhibition ([9]; at 33.0 µM): 99% (active); growth inhibition ([9]; at 100.0 µM): 99% (active); growth inhibition [10, 17]: 17%; growth inhibition [10, 18]: 99% (active); growth inhibition ([10]; at 50.0 µM): 89.8% (active); growth inhibition ([11]; at 1.2 µM): 4%; growth inhibition ([11]; at 3.7 µM): 32%; growth inhibition [11, 17]: 79% (active); growth inhibition ([11]; at 11.0 µM): 99% (active); growth inhibition ([11]; at 33.0 µM): 99% (active); growth inhibition [11, 18]: 100% (active); growth inhibition ([11]; at 50.0 µM): 98.7% (active); growth inhibition ([11]; at 100.0 µM): 99% (active); growth inhibition ([12]; at 1.2 µM): 9%; growth inhibition ([12]; at 3.7 µM): 66%; growth inhibition ([12]; at 11.0 µM): 99% (active); growth inhibition ([12]; at 33.0 µM): 99% (active); growth inhibition ([12]; at 100.0 µM): 99% (active); growth inhibition ([13]; at 1.2 µM): 13%; growth inhibition ([13]; at 3.7 µM): 79% (active); growth inhibition ([13]; at 11.0 µM): 99% (active); growth inhibition ([13]; at 33.0 µM): 99% (active); growth inhibition ([13]; at 100.0 µM): 100% (active); growth inhibition ([14]; at 1.2 µM): 13%; growth inhibition ([14]; at 3.7 µM): 68%; growth inhibition ([14]; at 11.0 µM): 99% (active); growth inhibition ([14]; at 33.0 µM): 99% (active); growth inhibition ([14]; at 100.0 µM): 98% (active); growth inhibition [15, 17]: 79% (active); growth inhibition [15, 18]: 99% (active); growth inhibition ([15]; at 50.0 µM): 98.2% (active); growth inhibition ([16]; at 1.2 µM): 12%; growth inhibition ([16]; at 3.7 µM): 65%; growth inhibition ([16]; at 11.0 µM): 99% (active); growth inhibition ([16]; at 33.0 µM): 99% (active); growth inhibition ([16]; at 100.0 µM): 99% (active)

Q: What does the source list for `C(=Nc1ccc(-c2cc(-c3ccccc3)nc3ccc4ccccc4c23)cc1)c1ccccc1`?
A: growth inhibition ([1]; at 1.2 µM): 34%; growth inhibition ([1]; at 3.7 µM): 40%; growth inhibition ([1]; at 11.0 µM): 37%; growth inhibition ([1]; at 33.0 µM): 53%; growth inhibition ([1]; at 100.0 µM): 76% (active); growth inhibition ([2]; at 1.2 µM): 26%; growth inhibition ([2]; at 3.7 µM): 24%; growth inhibition ([2]; at 11.0 µM): 9%; growth inhibition ([2]; at 33.0 µM): 31%; growth inhibition ([2]; at 100.0 µM): 57%; growth inhibition ([3]; at 1.2 µM): 16%; growth inhibition ([3]; at 3.7 µM): 7%; growth inhibition ([3]; at 11.0 µM): 15%; growth inhibition ([3]; at 33.0 µM): 10%; growth inhibition ([3]; at 100.0 µM): 6%; growth inhibition ([4]; at 1.2 µM): 21%; growth inhibition ([4]; at 3.7 µM): 11%; growth inhibition ([4]; at 11.0 µM): 12%; growth inhibition ([4]; at 33.0 µM): 10%; growth inhibition ([4]; at 100.0 µM): 47%; growth inhibition ([5]; at 1.2 µM): 23%; growth inhibition ([5]; at 3.7 µM): 24%; growth inhibition [5, 17]: 20%; growth inhibition ([5]; at 11.0 µM): 42%; growth inhibition ([5]; at 33.0 µM): 52%; growth inhibition [5, 18]: 54%; growth inhibition ([5]; at 50.0 µM): 50.2%; growth inhibition ([5]; at 100.0 µM): 68%; growth inhibition ([6]; at 1.2 µM): 11%; growth inhibition ([6]; at 3.7 µM): 5%; growth inhibition [6, 17]: 17%; growth inhibition ([6]; at 11.0 µM): 16%; growth inhibition ([6]; at 33.0 µM): 14%; growth inhibition [6, 18]: 72% (active); growth inhibition ([6]; at 50.0 µM): 33%; growth inhibition ([6]; at 100.0 µM): 31%; growth inhibition ([7]; at 1.2 µM): 24%; growth inhibition ([7]; at 3.7 µM): 20%; growth inhibition ([7]; at 11.0 µM): 21%; growth inhibition ([7]; at 33.0 µM): 38%; growth inhibition ([7]; at 100.0 µM): 34%; growth inhibition [8, 17]: 11%; growth inhibition [8, 18]: 92% (active); growth inhibition ([8]; at 50.0 µM): 55.2%; growth inhibition ([9]; at 1.2 µM): 29%; growth inhibition ([9]; at 3.7 µM): 24%; growth inhibition ([9]; at 11.0 µM): 34%; growth inhibition ([9]; at 33.0 µM): 38%; growth inhibition ([9]; at 100.0 µM): 37%; growth inhibition [10, 17]: 25%; growth inhibition [10, 18]: 75% (active); growth inhibition ([10]; at 50.0 µM): 14.7%; growth inhibition ([11]; at 1.2 µM): -9%; growth inhibition ([11]; at 3.7 µM): -13%; growth inhibition [11, 17]: 12%; growth inhibition ([11]; at 11.0 µM): -5%; growth inhibition ([11]; at 33.0 µM): 14%; growth inhibition [11, 18]: 89% (active); growth inhibition ([11]; at 50.0 µM): 50.8%; growth inhibition ([11]; at 100.0 µM): 31%; growth inhibition ([12]; at 1.2 µM): -22%; growth inhibition ([12]; at 3.7 µM): -21%; growth inhibition ([12]; at 11.0 µM): -17%; growth inhibition ([12]; at 33.0 µM): 62%; growth inhibition ([12]; at 100.0 µM): 81% (active); growth inhibition ([13]; at 1.2 µM): 8%; growth inhibition ([13]; at 3.7 µM): 17%; growth inhibition ([13]; at 11.0 µM): 9%; growth inhibition ([13]; at 33.0 µM): -8%; growth inhibition ([13]; at 100.0 µM): 9%; growth inhibition ([14]; at 1.2 µM): 28%; growth inhibition ([14]; at 3.7 µM): 18%; growth inhibition ([14]; at 11.0 µM): 25%; growth inhibition ([14]; at 33.0 µM): 36%; growth inhibition ([14]; at 100.0 µM): 64%; growth inhibition [15, 17]: 20%; growth inhibition [15, 18]: 85% (active); growth inhibition ([15]; at 50.0 µM): 57.6%; growth inhibition ([16]; at 1.2 µM): 30%; growth inhibition ([16]; at 3.7 µM): 32%; growth inhibition ([16]; at 11.0 µM): 44%; growth inhibition ([16]; at 33.0 µM): 68%; growth inhibition ([16]; at 100.0 µM): 73% (active)
